Measured values as given in PubChem BioAssay (NCATS).
Inconclusive results are not listed. Active and inactive are the calls of the source. Unless noted, the call rests on the fitted dose curve.

What was measured:
[1] = qHTS for Inhibitors of the Functional Ribonucleoprotein Complex (vRNP) of Lassa (LASV) Arenavirus: LASV Primary Screen - GLuc reporter signal (AID 1347082; calls by dose curve; tested in HEK293 reporter line; further: on the % scale 0 is the no-effect control and ±100 the full control effect; nearly all actives have a fitted effect of over 60% in size)
[2] = qHTS for Inhibitors of the Functional Ribonucleoprotein Complex (vRNP) of Lassa (LASV) Arenavirus: Viability assay - alamar blue signal for LASV Primary Screen (AID 1347083; calls by dose curve; tested in HEK293 reporter line; further: nearly all actives have a fitted effect of over 80% in size; further: potency means the concentration at half of the fitted maximal effect)
[3] = qHTS for Inhibitors of the Functional Ribonucleoprotein Complex (vRNP) of Lymphocytic Choriomeningitis Arenaviruses (LCMV): Viability assay - alamar blue signal for LCMV Primary Screen (AID 1347085; calls by dose curve; tested in HEK293 reporter line; further: nearly all actives have a fitted effect of over 80% in size; further: potency means the concentration at half of the fitted maximal effect)
[4] = target: Nucleoprotein (Lymphocytic choriomeningitis virus (strain Armstrong)) (UniProt P09992); experiment: qHTS for Inhibitors of the Functional Ribonucleoprotein Complex (vRNP) of Lymphocytic Choriomeningitis Arenaviruses (LCMV): LCMV Primary Screen - GLuc reporter signal (AID 1347086); further: on the % scale 0 is the no-effect control and ±100 the full control effect; nearly all actives have a fitted effect of over 70% in size
Nucleoprotein (Lymphocytic choriomeningitis virus (strain Armstrong)), sequence (P09992 whole entry, looked up): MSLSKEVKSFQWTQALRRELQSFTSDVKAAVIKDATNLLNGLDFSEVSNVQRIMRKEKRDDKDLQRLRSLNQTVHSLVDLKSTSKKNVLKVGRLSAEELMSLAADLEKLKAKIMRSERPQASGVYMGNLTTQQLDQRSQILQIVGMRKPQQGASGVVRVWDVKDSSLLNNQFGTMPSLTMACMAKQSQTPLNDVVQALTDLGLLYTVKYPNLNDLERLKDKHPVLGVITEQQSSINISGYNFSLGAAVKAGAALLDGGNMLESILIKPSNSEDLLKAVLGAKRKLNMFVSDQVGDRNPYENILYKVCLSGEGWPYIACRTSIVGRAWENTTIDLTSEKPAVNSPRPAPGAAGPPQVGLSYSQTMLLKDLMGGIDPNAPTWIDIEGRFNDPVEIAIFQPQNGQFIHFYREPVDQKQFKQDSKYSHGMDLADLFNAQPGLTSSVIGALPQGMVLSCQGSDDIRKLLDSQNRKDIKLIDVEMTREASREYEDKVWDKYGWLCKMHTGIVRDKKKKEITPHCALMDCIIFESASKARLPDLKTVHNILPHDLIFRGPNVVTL

[5] = Cytotoxicity counterscreen for inhibitors of SARS-CoV-2 cell entry (AID 1645845); further: nearly all actives have a fitted effect of over 50% in size
Outline: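 After a 15 min room-temperature ATPLite 1step step, luminescence reflected ATP remaining in HEK293-ACE2 cells exposed to compound for 1 h plus 48 h at 37 C, with percent activity set by cell and no-cell controls.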

[6] = Primary qHTS to identify inhibitors of SARS-CoV-2 cell entry (AID 1645846); conditions: activity change, negative = inhibition: at 57.1 µM (top of the series) unless noted; further: nearly all actives have a fitted effect of over 45% in size
Outline: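 Inhibition of spike-mediated entry was scored in human ACE2-transfected Expi293F cells. Particles were MLV-pseudotyped with Wuhan-Hu-1 S carrying a 19-aa C-terminal deletion; signal was luciferase after two days, scaled between spike PP and fusion-protein-free PP.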

[7] = test system: CRL-7250; experiment: qHTS assay to identify novel small-molecules to repurpose for Merkel cell carcinoma treatment (AID 1296009; active means well fitted curve in the direction sought with a large enough effect; an effect the other way counts as inactive or inconclusive; further: nearly all actives have a fitted effect of over 60% in size); conditions: MCC and control cell lines, CellTiter-Glo viability, 72 h; series mostly up to 92 µM
Outline: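 Viability readout: ATP luminescence (CellTiter-Glo) after 72 hr drug exposure at 37 degree celsius. Dose-response format was 8 points for NPC and 11 points for MIPE; data normalized to in-plate controls.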

[8] = Inducers of the Endoplasmic Reticulum Stress Response (ERSR) in human glioma: Validation (AID 504836; active means well fitted curve in the direction sought with a large enough effect; an effect the other way counts as inactive or inconclusive; further: 0% is about no effect)
Outline: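 Stably transfected U87-MG human glioma cells carrying a GRP78-based luminescent sensor were seeded at 1000 cells/well, pin-dosed with compounds and incubated 16 h. Luciferase reagent was then added, and end-point luminescence was read after 10 min at room temperature.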

[9] = qHTS profiling of the MIPE4 collection as inhibitors of Plasmodium falciparum (3D7) proliferation (AID 743344; call rule not given here;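 further: scaled between DMSO vehicle wells and 0.29 µM artemisinin as full inhibition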); conditions: P. falciparum 3D7 in erythrocytes, SYBR Green DNA fluorescence, 72 h; at 28.5 µM (top of the series) unless noted
Outline: (§1)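 Parasite DNA was quantified by SYBR Green I fluorescence (ex 485, em 535 nm) after overnight lysis in saponin/Triton buffer at room temperature. Cultures at 0.3% parasitemia and 2.5% hematocrit were first exposed to compound for 72 h at 37 C; signals were normalised to artemisinin (0.29 uM) and vehicle wells.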

[10] = qHTS profiling of the MIPE4 collection as inhibitors of Plasmodium falciparum (DD2) proliferation (AID 743345; call rule not given here); conditions: P. falciparum Dd2 in erythrocytes, SYBR Green DNA, 72 h; at 28.5 µM (top of the series) unless noted
Outline: as §1

[11] = target: Bile acid receptor (Homo sapiens) (UniProt Q96RI1); experiment: qHTS assay for small molecule agonists of farnesoid X receptor signaling (AID 588527); conditions: HEK293T FXR-UAS-bla, beta-lactamase ratio, 16 h; activation: stronger effect = higher value;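 further: 0% = vehicle basal and 100% = reference agonist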
Bile acid receptor (Homo sapiens), sequence (Q96RI1 whole entry, looked up): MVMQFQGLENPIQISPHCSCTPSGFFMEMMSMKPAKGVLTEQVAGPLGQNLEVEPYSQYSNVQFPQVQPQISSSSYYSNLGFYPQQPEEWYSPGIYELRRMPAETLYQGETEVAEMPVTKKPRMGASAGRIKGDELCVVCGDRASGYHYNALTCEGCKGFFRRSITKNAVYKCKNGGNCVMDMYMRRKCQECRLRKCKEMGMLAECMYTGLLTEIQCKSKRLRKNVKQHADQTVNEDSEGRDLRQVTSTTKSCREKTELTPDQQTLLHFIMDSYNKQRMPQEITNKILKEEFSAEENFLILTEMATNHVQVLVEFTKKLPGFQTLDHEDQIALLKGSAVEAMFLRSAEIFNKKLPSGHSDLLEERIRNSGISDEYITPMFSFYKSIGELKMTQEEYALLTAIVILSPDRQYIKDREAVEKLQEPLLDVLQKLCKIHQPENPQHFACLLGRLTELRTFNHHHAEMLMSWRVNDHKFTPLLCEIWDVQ
Outline: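 FXR-UAS-bla HEK293T cells (10% dialyzed FBS) preincubated 5-7 h at 37 C, then compounds at up to 92 uM for 16 h at 37 C. CCF4 beta-lactamase read-out after 2 h RT. Normalized to chenodeoxycholic acid (100 uM) and DMSO; Hill fit gave EC50 and efficacy.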

Cc1ccccc1C(C(=O)NC1CCCCC1)N(C(=O)Cn1ccnc1C)c1cccc(F)c1 (centres undefined)
inactive: Potency [1] | Potency [2] | Potency [3] | Potency [4] | Potency [5] | Potency [7]
-3.95%: activity change, negative = inhibition [6]

Nc1[nH]nc2nnc(-c3c(-c4ccccc4)nn4ccccc34)cc12
-11.3%: activity change, negative = inhibition [6]
inactive: Potency [1] | Potency [2] | Potency [3] | Potency [4] | Potency [5] | Potency [7]

CC(C(C)N1CC(=O)NC(=O)C1)N1CC(=O)NC(=O)C1 (centres undefined)
-28.5%: activity change, negative = inhibition [6]
inactive: Potency [1] | Potency [2] | Potency [3] | Potency [4] | Potency [5] | Potency [7]

COC1CCC(C(=O)c2ccc3nc4c(cc3c2)CCCO4)CC1 (centres undefined)
inactive: Potency [1] | Potency [2] | Potency [3] | Potency [4] | Potency [6] | Potency [7]

COc1ccc2cc([S+]([O-])Cc3ncc(C)c(OC)c3C)nc2c1
inactive: outcome [8] | Potency [1] | Potency [2] | Potency [3] | Potency [4] | Potency [7]

COc1ccc([C@@H]2CNC(=O)C2)cc1OC1CCCC1
inactive: Potency [1] | Potency [4] | Potency [5] | Potency [7]
active: Potency [2] 2.73 µM | Potency [3] 3.43 µM
2.39%: activity change, negative = inhibition [6]

CC(C)N(CC[C@H](c1ccccc1)c1cc(CO)ccc1O)C(C)C
81.5%: parasite growth, % of DMSO control [9]
inactive: Potency [1] | Potency [2] | Potency [3] | Potency [4] | Potency [7]
83.7%: parasite growth remaining, % of DMSO control (lower = more inhibition) [10]

Cc1cnc(-c2cc(N3CCN(C(=O)CCS(C)(=O)=O)CC3)ncc2Cl)c(C)c1
-19%: activity change, negative = inhibition [6]
inactive: Potency [1] | Potency [2] | Potency [3] | Potency [4] | Potency [5] | Potency [7]

O=C(c1cncc(Br)c1)N1CCC(N2CCCC2)CC1
inactive: Potency [1] | Potency [2] | Potency [3] | Potency [4] | Potency [6] | Potency [7]

CC1CNc2c(cccc2S(=O)(=O)N[C@@H](CCCN=C(N)N)C(=O)N2CC[C@@H](C)C[C@@H]2C(=O)O)C1 (some centres undefined)
inactive: Potency [1] | Potency [2] | Potency [3] | Potency [4] | Potency [5] | Potency [7]
-11.7%: activity change, negative = inhibition [6]

O=C(O)CCCc1c[nH]c2ccccc12
inactive: activation [11] -2.14% | Potency [1] | Potency [2] | Potency [3] | Potency [4] | Potency [5] | Potency [7]
